The target of assay [1] is Estrogen receptor beta (Homo sapiens) (UniProt Q92731). The experiment in a line: qHTS assay to identify small molecule antagonists of the estrogen receptor beta (ER-beta) signaling pathway (AID 1259378; active = well fitted inhibition curve with a large enough effect in the signal ratio in the repeat runs, not every such curve was filed as active; the % refers to the signal ratio). The essentials:
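ER-beta-UAS-bla HEK293T (GripTite) cells in 2% charcoal-stripped FBS medium were preincubated 6 hr at 37C, dosed with compound, then stimulated with 1 nM E2 (final) for 16 hr; beta-lactamase reporter read by B/G FRET fluorescence after 2 hr substrate loading.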
(In qHTS, concentration-response curves come from the screen itself.)

Assay [2] can be described thus: qHTS assay to identify small molecule agonists of the androgen receptor (AR) signaling pathway in the presence of an antagonist - cell viability counter screen (AID 1259379).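 Also: MDA-kb2 human breast cancer cells carrying an MMTV luciferase reporter; series mostly up to about 92 µM; nearly all actives have a fitted effect of over 25% in size.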 The essentials:
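A CellTiter-Fluor read-out measured viability of MDA-kb2 reporter cells (MMTV promoter with AR and GR response elements). Treatment: nilutamide 3.0uM final with compounds at 15 concentrations, 16 hr, 37C, 0% CO2.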

Assay [3] in a line: qHTS assay to identify small molecule agonists of the estrogen receptor beta (ER-beta) signaling pathway - cell viability counter screen (AID 1259380). Also: nearly all actives have a fitted effect of over 30% in size. Also: potency is read from the fitted curve at half-maximal effect. In a few lines: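 Cells used were ER-beta-UAS-bla HEK293T in medium with 2% charcoal-stripped FBS. They were treated for 16 hr at 37C. Viability came from CellTiter-Glo luminescence.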
Assay [4] can be described thus: qHTS assay to identify small molecule antagonists of the estrogen receptor beta (ER-beta) signaling pathway - cell viability counter screen (AID 1259382). Also: series mostly up to about 92 µM; nearly all actives have a fitted effect of over 55% in size. In a few lines: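 Agonist-stimulated (1nM E2) ER-beta-UAS-bla HEK293T cells are incubated with library compounds for 16 hr at 37C. Cell viability is then assessed in the reporter-assay wells by adding CellTiter-Glo and reading luminescence after 30 min.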

Assay [5] concerns the target Estrogen receptor (Homo sapiens) (UniProt P03372). The experiment in a line: qHTS assay to identify small molecule agonists of the estrogen receptor alpha (ER-alpha) signaling pathway in the presence of an antagonist (AID 1259383; calls by dose curve; also: top concentration of the series differs between compounds; nearly all actives have a fitted effect of over 15% in size). In a few lines:
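Using VM7Luc4E2 cells seeded 24hr before treatment, antagonist ICI-182,780 (10.0nM final) was added, followed by compounds at 15 concentrations. Plates incubated 22hr; ONE-Glo luminescence quantified reporter activity.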

Assay [6] can be described thus: qHTS assay to identify small molecule agonists or antagonists of the thyroid stimulating hormone receptor (TSHR) signaling pathway - wild type cell line counter screen (AID 1259384; calls by dose curve). The essentials: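 Wild-type HEK293 cells were plated 18 h at 37 C/5% CO2, pin-dosed with compound plus Ro20-1724 medium, held 30 min at room temperature, then given cAMP-d2 and anti-cAMP-cryptate; fluorescence was read after 1 h. Fifteen concentrations, triplicate.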

For assay [7], the target named is Thyrotropin receptor (Homo sapiens) (UniProt P16473). The experiment in a line: qHTS assay to identify small molecule antagonists of the thyroid stimulating hormone receptor (TSHR) signaling pathway (AID 1259385; calls by dose curve; also: nearly all actives have a fitted effect of over 20% in size). The essentials:
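TSHR-HEK293 cells were plated and held 18 h at 37C/5% CO2, then given compound plus Ro20-1724 and stimulated with TSH at 1.5 ng/mL final. After 30 min at room temperature, cAMP was detected with cAMP-d2/anti-cAMP-cryptate (1 h) by fluorescence.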

Assay [8] is described as follows: qHTS assay to identify small molecule agonists of the estrogen receptor alpha (ER-alpha) signaling pathway in the presence of an antagonist - cell viability counter screen (AID 1259386).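 Also: series mostly up to about 92 µM; cells exposed to compounds for 22 h at 37 °C before the viability read; nearly all actives have a fitted effect of over 30% in size.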 In a few lines:
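ICI-182,780 at 10.0nM final accompanies the compound titration (15 concentrations, 22hr, 37C) on VM7Luc4E2 cells. The CellTiter-Fluor fluorescence readout runs in the same wells as the luciferase assay.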

For assay [9], the target named is Progesterone receptor (Homo sapiens) (UniProt P06401). The experiment in a line: qHTS assay to identify small molecule agonists of the progesterone receptor (PR) signaling pathway (AID 1346784; calls by dose curve; also: nearly all actives have a fitted effect of over 30% in size). In a few lines: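 Cells (PR-UAS-bla HEK 293T, GripTite) were plated in assay medium containing 2% charcoal-stripped FBS and incubated 6 hr. Test compounds in DMSO were added for 16 hr at 37C. FRET substrate was then loaded for 2 hr at room temperature before fluorescence reading.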
Progesterone receptor (Homo sapiens), sequence (P06401 whole entry, looked up): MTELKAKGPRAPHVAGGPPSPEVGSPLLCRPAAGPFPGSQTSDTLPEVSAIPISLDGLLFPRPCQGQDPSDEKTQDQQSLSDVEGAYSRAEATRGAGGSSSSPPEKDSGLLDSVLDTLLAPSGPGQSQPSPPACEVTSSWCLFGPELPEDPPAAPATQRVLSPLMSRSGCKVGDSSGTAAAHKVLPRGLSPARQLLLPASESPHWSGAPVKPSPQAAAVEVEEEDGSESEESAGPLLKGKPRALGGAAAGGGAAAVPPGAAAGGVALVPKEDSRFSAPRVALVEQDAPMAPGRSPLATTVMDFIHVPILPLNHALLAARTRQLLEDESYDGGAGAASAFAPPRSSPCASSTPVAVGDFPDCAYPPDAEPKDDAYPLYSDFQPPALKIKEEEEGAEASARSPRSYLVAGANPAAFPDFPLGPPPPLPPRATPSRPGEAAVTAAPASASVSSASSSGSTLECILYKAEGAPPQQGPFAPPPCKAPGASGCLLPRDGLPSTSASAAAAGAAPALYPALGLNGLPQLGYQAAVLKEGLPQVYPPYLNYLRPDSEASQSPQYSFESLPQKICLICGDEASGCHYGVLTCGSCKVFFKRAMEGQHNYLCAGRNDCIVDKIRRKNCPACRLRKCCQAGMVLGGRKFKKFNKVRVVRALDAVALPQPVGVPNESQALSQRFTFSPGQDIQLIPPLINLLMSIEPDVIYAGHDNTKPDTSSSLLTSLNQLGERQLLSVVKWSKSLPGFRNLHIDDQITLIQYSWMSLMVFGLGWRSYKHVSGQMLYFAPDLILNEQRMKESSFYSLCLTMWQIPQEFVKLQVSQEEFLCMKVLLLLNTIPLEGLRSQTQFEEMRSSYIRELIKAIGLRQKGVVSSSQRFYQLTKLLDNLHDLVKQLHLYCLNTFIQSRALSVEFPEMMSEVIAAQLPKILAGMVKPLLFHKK

For assay [10] the target is unchanged. Nature of the assay: qHTS assay to identify small molecule antagonists of the progesterone receptor (PR) signaling pathway (AID 1346795; active = well fitted inhibition curve with a large enough effect in the signal ratio in the repeat runs, not every such curve was filed as active; the % refers to the signal ratio). In a few lines:
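Antagonist mode: compounds tested against 1 nM (final) promegestone stimulation in HEK293T cells expressing PR-UAS-bla reporter, 16 hr at 37C, 5% CO2; beta-lactamase activity detected via B/G FRET substrate after 2 hr at room temperature.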

Assay [11] is described as follows: qHTS assay to identify small molecule antagonists of the progesterone receptor (PR) signaling pathway - cell viability counter screen (AID 1346798). Also: series mostly up to about 92 µM; nearly all actives have a fitted effect of over 50% in size. The essentials:
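Counter screen for cytotoxicity: viability of PR-UAS-bla HEK293T cells was measured with CellTiter-Glo luminescence following 16 hr compound exposure in the presence of R5020.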

Assay [12] in a line: qHTS assay to identify small molecule agonists of the progesterone receptor (PR) signaling pathway - cell viability counter screen (AID 1346799; calls by dose curve; also: nearly all actives have a fitted effect of over 45% in size). The essentials: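 Cells (PR-UAS-bla HEK293T) are plated at 3,000/well in 2% charcoal-stripped FBS medium, rested 6 hr, dosed and incubated 16 hr at 37C. CellTiter-Glo is then added and luminescence measured after 30 min at room temperature.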

The nature of assay [13]: qHTS assay to identify small molecule antagonists of the TGF-beta/Smad signaling pathway - cell viability counter screen (AID 1346824). Also: nearly all actives have a fitted effect of over 50% in size. The essentials: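 SBE-bla HEK 293T cells were plated overnight at 37 C, then given compounds in DMSO plus TGF-beta1 (added as 0.25 ng/mL solution) for 5 hr. After the bla read, CellTiter-Glo was added to the same wells and luminescence read after 30 min at room temperature.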

The nature of assay [14]: qHTS assay to identify small molecule agonists of the TGF-beta/Smad signaling pathway - cell viability counter screen (AID 1346829). Also: top concentration of the series differs between compounds; nearly all actives have a fitted effect of over 45% in size. In a few lines: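 SBE-bla HEK 293T cells plated overnight, compound exposure 5 hr at 37 C. Viability read in the same wells by CellTiter-Glo luminescence after 30 min at room temperature, following the beta-lactamase read.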
A short description of assay [15]: qHTS assay to identify small molecule agonists of the TGF-beta/Smad signaling pathway (AID 1346859; active = well fitted activation curve with a large enough effect in the signal ratio in the repeat runs, not every such curve was filed as active; the % refers to the signal ratio; also: series mostly up to about 77 µM). The essentials:
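Reporter line: HEK 293T with stably integrated SBE-controlled beta-lactamase. Compound exposure lasts 5 hr at 37 C and 5% CO2; substrate loading follows for 2 hr at room temperature, with emission read at 460 and 530 nm.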

The target in assay [16] is Thyrotropin-releasing hormone receptor (Homo sapiens) (UniProt P34981). Nature of the assay: qHTS assay to identify small molecule antagonists of the thyrotropin-releasing hormone receptor (TRHR) signaling pathway (AID 1346877; active = well fitted inhibition curve with a large enough effect in the repeat runs, not every such curve was filed as active; also: series mostly up to about 51 µM). The essentials:
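Screening used HEK293 cells engineered with TRHR, with a brief 5 min room-temperature compound exposure preceding addition of TRH to 1 nM. The read-out was kinetic calcium-dye fluorescence, concentration-response from 15 doses in triplicate.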

Assay [17] shares this target. The experiment in a line: qHTS assay to identify small molecule agonists of the thyrotropin-releasing hormone receptor (TRHR) signaling pathway (AID 1346891; calls by dose curve;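 also: HEK293 cells expressing TRHR with calcium dye readout; series mostly up to about 58 µM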). In a few lines: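 Cells: TRHR-Hek293, seeded and incubated 18 h. Dye loading: 2 h at 37 °C. Compound added from DMSO stock by pin tool. Read-out: kinetic calcium fluorescence over 3 min.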
Assay [18] concerns the target Estrogen receptor beta (Homo sapiens) (UniProt Q92731). Nature of the assay: qHTS assay to identify small molecule agonists of the estrogen receptor beta (ER-beta) signaling pathway (AID 1259377; active = well fitted activation curve with a large enough effect in the signal ratio in the repeat runs, not every such curve was filed as active; the % refers to the signal ratio). The essentials: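 Agonist mode cell assay in GripTite HEK293T cells expressing an ER-beta fusion that drives beta-lactamase from an Upstream Activator Sequence; 16 hr compound exposure at 37C, then 2 h LiveBLAzer B/G FRET substrate at room temperature, fluorescence read-out.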

Assay [19] addresses Androgen receptor (Homo sapiens) (UniProt P10275). Nature of the assay: qHTS assay to identify small molecule agonists of the androgen receptor (AR) signaling pathway in the presence of an antagonist (AID 1259381; calls by dose curve; also: nearly all actives have a fitted effect of over 15% in size). The essentials:
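Using human MDA-kb2 cells with an MMTV promoter–luciferase construct (AR and GR response elements), agonist activity is scored under 3.0uM nilutamide (final) co-treatment; 16hr incubation, 37C, luminescence readout via ONE-Glo.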

Results filed as inconclusive are left out. Active and inactive are the calls of the source. Unless noted, calls follow the shape of the dose curve; as a rule, active = well fitted curve in the direction sought with a large enough effect in the repeat runs; inconclusive = weak or mixed curves; inactive = no such curve, though single readings can be large; an effect the other way counts as inactive or inconclusive.

Thyrotropin-releasing hormone receptor (Homo sapiens), sequence (P34981 whole entry, looked up): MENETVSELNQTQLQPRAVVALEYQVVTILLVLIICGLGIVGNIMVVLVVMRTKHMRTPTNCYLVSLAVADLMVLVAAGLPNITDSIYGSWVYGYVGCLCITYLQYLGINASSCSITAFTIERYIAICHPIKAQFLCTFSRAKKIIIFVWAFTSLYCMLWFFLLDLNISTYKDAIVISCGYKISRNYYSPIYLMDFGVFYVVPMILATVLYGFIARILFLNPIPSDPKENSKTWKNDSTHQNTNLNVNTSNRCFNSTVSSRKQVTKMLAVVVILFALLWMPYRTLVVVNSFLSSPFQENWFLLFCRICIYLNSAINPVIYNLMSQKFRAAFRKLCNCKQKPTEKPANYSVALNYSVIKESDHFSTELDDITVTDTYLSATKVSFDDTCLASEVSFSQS
Thyrotropin receptor (Homo sapiens), sequence (P16473 whole entry, looked up): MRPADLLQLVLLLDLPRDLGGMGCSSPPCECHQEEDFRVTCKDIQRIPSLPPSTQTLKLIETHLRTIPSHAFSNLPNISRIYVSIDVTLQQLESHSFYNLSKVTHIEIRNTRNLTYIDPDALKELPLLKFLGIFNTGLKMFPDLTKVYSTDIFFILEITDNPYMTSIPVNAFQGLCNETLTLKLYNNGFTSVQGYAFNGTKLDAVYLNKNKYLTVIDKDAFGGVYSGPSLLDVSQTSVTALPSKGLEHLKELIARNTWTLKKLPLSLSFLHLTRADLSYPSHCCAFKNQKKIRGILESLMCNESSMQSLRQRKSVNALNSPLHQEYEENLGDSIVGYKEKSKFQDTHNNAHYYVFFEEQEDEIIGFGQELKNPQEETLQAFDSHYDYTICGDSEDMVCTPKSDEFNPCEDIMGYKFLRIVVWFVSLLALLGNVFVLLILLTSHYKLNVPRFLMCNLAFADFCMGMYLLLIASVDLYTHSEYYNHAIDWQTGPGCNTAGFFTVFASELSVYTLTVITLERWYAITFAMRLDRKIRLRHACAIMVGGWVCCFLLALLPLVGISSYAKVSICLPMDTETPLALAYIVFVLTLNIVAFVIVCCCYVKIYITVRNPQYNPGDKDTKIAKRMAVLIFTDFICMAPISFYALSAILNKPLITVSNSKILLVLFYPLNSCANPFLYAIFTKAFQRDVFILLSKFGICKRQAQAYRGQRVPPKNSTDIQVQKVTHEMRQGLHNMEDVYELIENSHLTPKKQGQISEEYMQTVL
Estrogen receptor (Homo sapiens), sequence (P03372 whole entry, looked up): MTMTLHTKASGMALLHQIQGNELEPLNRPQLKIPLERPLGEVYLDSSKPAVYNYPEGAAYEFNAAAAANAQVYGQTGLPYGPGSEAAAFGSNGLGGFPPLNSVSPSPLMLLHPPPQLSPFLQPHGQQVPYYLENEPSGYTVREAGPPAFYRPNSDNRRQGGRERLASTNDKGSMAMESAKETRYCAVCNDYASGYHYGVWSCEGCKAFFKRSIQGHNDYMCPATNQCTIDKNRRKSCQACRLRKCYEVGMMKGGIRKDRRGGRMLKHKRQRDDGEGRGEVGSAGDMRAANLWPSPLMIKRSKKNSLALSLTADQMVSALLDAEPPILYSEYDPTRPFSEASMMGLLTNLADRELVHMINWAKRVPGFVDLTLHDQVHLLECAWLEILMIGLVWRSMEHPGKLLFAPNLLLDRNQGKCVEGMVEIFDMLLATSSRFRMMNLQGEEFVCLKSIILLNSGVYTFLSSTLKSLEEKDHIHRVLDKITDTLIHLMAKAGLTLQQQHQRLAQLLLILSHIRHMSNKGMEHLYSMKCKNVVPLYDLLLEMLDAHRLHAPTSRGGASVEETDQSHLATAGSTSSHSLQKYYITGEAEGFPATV
Estrogen receptor beta (Homo sapiens), sequence (Q92731 whole entry, looked up, the tested form may be a part): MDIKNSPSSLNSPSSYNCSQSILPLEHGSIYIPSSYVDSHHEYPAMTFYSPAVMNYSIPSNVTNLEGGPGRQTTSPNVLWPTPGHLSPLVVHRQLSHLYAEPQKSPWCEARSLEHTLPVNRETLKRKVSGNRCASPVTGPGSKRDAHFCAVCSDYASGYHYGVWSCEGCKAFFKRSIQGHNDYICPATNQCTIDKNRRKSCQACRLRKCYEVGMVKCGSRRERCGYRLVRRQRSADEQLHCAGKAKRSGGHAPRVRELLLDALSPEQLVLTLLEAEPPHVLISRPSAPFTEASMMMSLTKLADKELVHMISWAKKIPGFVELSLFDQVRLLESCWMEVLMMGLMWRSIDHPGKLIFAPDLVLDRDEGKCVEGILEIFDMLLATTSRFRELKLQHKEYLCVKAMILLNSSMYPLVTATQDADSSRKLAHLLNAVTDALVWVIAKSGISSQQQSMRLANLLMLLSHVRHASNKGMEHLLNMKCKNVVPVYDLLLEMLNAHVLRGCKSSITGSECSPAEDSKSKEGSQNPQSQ
Androgen receptor (Homo sapiens), sequence (P10275 whole entry, looked up): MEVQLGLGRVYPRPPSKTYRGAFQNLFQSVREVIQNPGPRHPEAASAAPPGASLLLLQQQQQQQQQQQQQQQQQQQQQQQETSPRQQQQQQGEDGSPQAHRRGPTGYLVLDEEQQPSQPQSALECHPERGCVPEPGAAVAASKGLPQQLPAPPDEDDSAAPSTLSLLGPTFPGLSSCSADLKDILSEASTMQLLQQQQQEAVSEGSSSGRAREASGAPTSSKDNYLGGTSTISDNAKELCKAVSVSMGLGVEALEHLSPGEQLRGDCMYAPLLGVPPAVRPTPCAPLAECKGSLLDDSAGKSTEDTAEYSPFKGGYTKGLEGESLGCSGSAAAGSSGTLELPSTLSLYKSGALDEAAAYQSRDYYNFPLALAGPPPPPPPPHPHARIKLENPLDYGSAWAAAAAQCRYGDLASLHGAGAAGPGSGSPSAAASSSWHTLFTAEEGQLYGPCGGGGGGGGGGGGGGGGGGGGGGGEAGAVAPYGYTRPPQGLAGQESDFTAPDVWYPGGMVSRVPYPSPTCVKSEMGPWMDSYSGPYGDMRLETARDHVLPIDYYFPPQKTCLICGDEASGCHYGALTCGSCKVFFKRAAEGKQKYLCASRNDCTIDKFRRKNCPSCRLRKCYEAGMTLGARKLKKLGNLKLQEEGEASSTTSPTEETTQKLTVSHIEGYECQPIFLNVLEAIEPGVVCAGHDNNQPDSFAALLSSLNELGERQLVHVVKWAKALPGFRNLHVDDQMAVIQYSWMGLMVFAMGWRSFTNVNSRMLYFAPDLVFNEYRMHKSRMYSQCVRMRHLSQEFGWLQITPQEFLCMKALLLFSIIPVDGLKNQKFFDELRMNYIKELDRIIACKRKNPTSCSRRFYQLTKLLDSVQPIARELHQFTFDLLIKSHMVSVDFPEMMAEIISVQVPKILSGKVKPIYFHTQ

For `CC(C)(CCl)c1ccccc1`, the Potency result in [1], in [2], in [3], in assay [4], in [5] and in assay [7] was “inactive” each time. The Potency entry in [8], in assay [9], in assay [10], in assay [11], in assay [12] and in [17] was “inactive” each time. Further, the result in assay [6], in assay [13], in [14], in [15] and in [16] was inactive.

Regarding `O=C(c1ccc(O)cc1)c1ccc(Cl)cc1`, the Potency entry in [3], in assay [4] and in [11] was “inactive” throughout. Further, the result in assay [13], in assay [14] and in [16] was inactive.

As for `O=C(Nc1ccc([N+](=O)[O-])cc1)Nc1ccc([N+](=O)[O-])cc1`, the Potency entry in assay [18], in assay [4], in assay [8], in assay [9], in assay [10] and in assay [17] was “inactive” each time. For the same compound, the compound was called inactive in assay [6], in assay [13], in assay [14], in assay [15] and in assay [16].

As to `OC(CCCN1CCCCC1)(c1ccccc1)c1ccccc1`, the Potency entry in assay [2], in assay [3], in [19], in assay [4], in [5] and in assay [7] was “inactive” in each case. Moreover, the Potency entry in assay [9], in assay [10], in assay [11], in assay [12] and in assay [17] was “inactive” in each case. Moreover, the compound was classed as inactive in assay [6], in [13], in [14], in assay [15] and in [16].

As for `CCCCC/C(=C\c1ccccc1)CO`, the Potency entry in assay [1], in [2], in [4], in assay [8], in assay [9] and in assay [11] was “inactive” throughout. The Potency entry in assay [12] is “inactive”. The compound was called inactive in [6], in assay [13], in [14], in [15] and in [16].

`O=C(CCCN1CCC(O)(c2ccc(Br)cc2)CC1)c1ccc(F)cc1`: the Potency result in assay [18], in [2], in [5], in assay [8], in assay [9] and in assay [11] was “inactive” each time. Further, the Potency entry in assay [12] is “inactive”. For the same compound, in assay [3], the Potency was 23.7 µM (active). The compound was called inactive in assay [13], in assay [14], in [15] and in assay [16].

In the case of `Nc1nccs1`, the Potency entry in [1], in assay [2], in [3], in assay [4], in [8] and in assay [9] was “inactive” in each case. The Potency result in assay [10], in assay [11] and in assay [12] was “inactive” throughout. Further, the compound was classed as inactive in [13], in assay [14], in [15] and in [16].

As for `CCc1c2c(nc3ccc(OC(=O)N4CCC(N5CCCCC5)CC4)cc13)-c1cc3c(c(=O)n1C2)COC(=O)[C@]3(O)CC`, the Potency entry in [18], in assay [2], in assay [3], in assay [4], in assay [5] and in assay [9] was “inactive” in each case. The Potency result in assay [10], in assay [11] and in assay [12] was “inactive” in each case. In addition, the result in assay [6], in assay [14], in assay [15] and in [16] was inactive.

Take `CC1(C)C2=CCCC(C)(C)[C@]23CC[C@H]1C3`: the Potency result in assay [2], in [19], in assay [7], in assay [8], in [10] and in assay [17] was “inactive” each time. In addition, the result in assay [6], in assay [13], in [14], in assay [15] and in assay [16] was inactive.

Take `NC(=O)Nc1ccc(Cl)c(Cl)c1`: the Potency entry in assay [2], in assay [3], in assay [4], in assay [7], in assay [8] and in assay [9] was “inactive” each time. The Potency result in [11] and in assay [12] was “inactive” each time. In addition, the result in assay [13], in assay [14], in assay [15] and in assay [16] was inactive.
